The values that follow come from PubChem BioAssay AID624483 (NMMLSC, 2012).

Structures are written as SMILES. Among all 360,000 compounds or so, about 11,000 (3.1%) were called active. Roughly 2% stayed inconclusive and do not appear here. No stated cut-off is given here; in the data, active means fluorescence intensity above about 16000; inconclusive means no clear call, values can overlap the other calls; inactive means below that. The entries come from a sample that favours actives as a whole.

This experiment can be described thus: counter-screen for toxin protease inhibitors: compound fluorescence, primary screen, artefact control for toxin protease inhibitor project, biochemical, multiplex microsphere, HTS (AID 624483). As to conditions: compound autofluorescence counterscreen, microsphere flow cytometry; active compounds read high. A general note: Counterscreens check selectivity or assay interference.
As for `CC(C)C[C@H]1CNC(=O)C(=O)N1C[C@H]1CCCN1C[C@H](Cc1ccc(O)cc1)N1C[C@H](CC(C)C)N(CC2CCCCCC2)C(=O)C1=O`, the fluorescence intensity is 4880 (inactive).
Next, `COc1cccc(CN(C)C(=O)CC[C@H]2O[C@@H](n3cnc4c(NC(=O)c5ccccc5)ncnc43)[C@H](O)[C@@H]2O)c1`: 5840 (inactive); `CCNC(=O)C1(C)CCN(Cc2ccc(C(=O)OCC)o2)C1` (stereo not drawn): 4060 (inactive); `CCn1c(O)c2ccc(C(=O)N=NC(=O)c3cccnc3)cc2c1O`: 22400 (active).
As to `Cc1nc2nc(C)c(CCC(=O)N3CCN(c4ccccc4)CC3)c(C)n2n1`, the fluorescence intensity was 8430 (inactive).
As for `N#Cc1ccc(-c2nc3c(Cl)cc(C(F)(F)F)cn3c2Cc2ccccc2C(F)(F)F)cc1`, the fluorescence intensity is 5560 (inactive).
The result for `Cn1c(=O)cc(OCCCC(=O)N2CCN(Cc3ccc4c(c3)OCO4)CC2)c2ccccc21` reads 9010 (inactive); that for `Cc1ccc(S(=O)(=O)N2CCN(C)CC2)cc1`, 4010 (inactive).
`COc1ccc(-n2ncc3c(SCC(=O)NNC(C)=O)ncnc32)cc1`: the fluorescence intensity is 3990 (inactive).
Next, `Cc1cc(C)c(S(=O)(=O)NN=C2c3ccccc3[C@H]3Cc4csc[n+]4[C@@H]23)c(C)c1`: 5040 (inactive); `CCOC(=O)c1cc(NC(=O)c2cccnc2)cc(C(=O)OCC)c1`: 24800 (active).
Turning to `Cc1cccc(-n2ncc(Cl)c(Cl)c2=O)c1`, the fluorescence intensity was 3990 (inactive).
The result for `Cn1c2c(c(=O)n(C)c1=O)C(c1cccc(F)c1)C(C#N)=C(N)O2` (stereo not drawn) reads 4470 (inactive); that for `CCN(c1ccccc1)S(=O)(=O)c1ccc(NC(=O)C(C)(C)C)cc1`, 23900 (active).
The result for `CNc1nc2c(C)cccn2c(=O)c1C=Nc1ccc(OC)cc1` reads 4140 (inactive).
Turning to `CCOC(=O)N1CCN(C(=O)COc2ccc3oc4c(c3c2)CCCC4)CC1`, the fluorescence intensity is 4590 (inactive).
The result for `CCOC(=O)C1(C)CCCN(C(=O)c2ccc(F)c(Cl)c2)C1` (stereo not drawn) reads 3580 (inactive).
The result for `COc1ccc(N(CC(=O)N2CCCCCC2)S(=O)(=O)c2ccccc2)cc1` reads 5240 (inactive).
The result for `CC(C)(C)OC(=O)N/N=C/c1ccc(C(=O)O)cc1` reads 2640 (inactive); that for `CCOC(=O)CNC(=O)CN1C(=O)CCSc2ccccc21`, 20800 (active); that for `COc1ccc(C(=O)NCCc2ccc(S(N)(=O)=O)cc2)cc1OC`, 17500 (active).
In the case of `CCOC(=O)[C@]12CCCC=C1N(Cc1ccc(Cl)cc1Cl)C(=O)[C@H](CC(=O)N1CCCCC1)C2`, the fluorescence intensity is 6000 (inactive).
The result for `O=C(NCc1cccnc1)c1ccc2nc([C@@H]3O[C@H](CO)[C@H](O)[C@H](O)[C@H]3O)[nH]c2c1` reads 3590 (inactive); that for `CC(C)(C)OC(=O)N(Cc1ccccc1)Cc1ccc(OCc2cccc(NC(=O)c3ccccc3)c2)cc1`, 3640 (inactive).
The result for `CCn1c(SCC(=O)NNC(=O)c2ccc(OC)cc2)nnc1C(C)C` reads 6340 (inactive); that for `CCCN(CCC)c1nc2c(C)cccn2c(=O)c1/C=C1/SC(=S)N(Cc2ccco2)C1=O`, 25600 (active).
The result for `O=C(Nc1ccc(Cl)c(C(F)(F)F)c1)C1Cc2c(-c3ccccc3Oc3ccccc3)ccnc2O1` (stereo not drawn) reads 3930 (inactive); that for `COCCNC(=O)c1cc2c(Br)ccc(Br)c2nc1N`, 4280 (inactive).
As to `Cn1c(=O)c2c(nc(N/N=C/c3cccs3)n2Cc2ccc(Br)cc2)n(C)c1=O`, the fluorescence intensity was 2410 (inactive).
Turning to `CCNC(=O)c1cc2c(c(-c3cccc(-c4cncnc4)c3)n1)[C@H](CCO)N(C(C)=O)C2`, the fluorescence intensity is 6050 (inactive).
Next, `FC(F)(F)c1nnc2sc(-c3ccco3)nn12`: 22400 (active); `Nc1scc[n+]1Cc1cccc2cccnc12`: 3430 (inactive); `COC(=O)c1c(C)[nH]c(C(=O)NCCc2ccc(S(N)(=O)=O)cc2)c1C`: 3790 (inactive).
In the case of `Cn1cccc1C1(C(F)(F)F)NCCNC1=O` (stereo not drawn), the fluorescence intensity was 20400 (active).
The result for `CCCC(=O)N1CCC1(C)C(=O)NCc1ccc(C(C)C)cc1` (stereo not drawn) reads 3880 (inactive).
Regarding `CCOC(=O)C1Nc2ccc(C(F)(F)F)cc2C2C=CCC12` (stereo not drawn), the fluorescence intensity is 2760 (inactive).
The result for `CCc1nc2ccc(C(=O)N(C)Cc3ccco3)cn2c1N(C)C(=O)Cc1ccccc1` reads 3670 (inactive); that for `Cc1ccccc1-c1csc(C(O)c2cccc(Cl)c2)n1` (stereo not drawn), 3550 (inactive); that for `COc1ccc(NC(=O)NNC(=O)COc2cc(C)c(Cl)c(C)c2)c(OC)c1`, 4710 (inactive).
Take `CCn1c(CNC(=O)c2ccc(OC)c(OC)c2)nnc1SCC(=O)Nc1ccccc1`: the fluorescence intensity was 11100 (inactive).
Next, `Cc1ccc(C(=O)c2ccc(N3CCN(C)CC3)c([N+](=O)[O-])c2)cc1`: 2490 (inactive); `O=S1(=O)CC(N2CCC(Cc3ccccc3)CC2)CN1Cc1ccccc1` (stereo not drawn): 6300 (inactive); `CCc1nc2c(OCc3ccc(C(F)(F)F)cc3)cccn2c1N(C)C(=O)CC(C)C`: 3820 (inactive).
For the compound `CCOC(=O)c1nnn(-c2nc(OC)nc(N(C)C)n2)c1-c1ccccc1`, the fluorescence intensity is 4860 (inactive).
The result for `Cc1nn(CC(=O)NCCc2ccccc2)c(=O)c2cc3occc3n12` reads 4600 (inactive); that for `Nc1ccccc1SCc1cc([N+](=O)[O-])cc2c1OCOC2`, 22000 (active); that for `COc1ccc(CC(N)c2csc(NC(=O)Nc3ccc(C(C)C)cc3)n2)cc1` (stereo not drawn), 3480 (inactive).
For `CC1CCCCC1NC(=O)CCS(=O)(=O)c1cccc2nonc12` (stereo not drawn), the fluorescence intensity was 4530 (inactive).
The result for `CCCCc1c(-c2ccc(Br)cc2)ncn1CCc1ccccc1OC` reads 5930 (inactive); that for `CC(c1ccccn1)N(C)C(=O)c1ccc2nc(Cc3cccc(Cl)c3)oc2c1` (stereo not drawn), 5500 (inactive).
Next, `CC1=C(C(=O)N(C(C)C)C(C)C)CC(CC(=O)NCCCCc2ccccc2)C(=O)N1CCC1=CCCCC1` (stereo not drawn): 5390 (inactive); `CC(C)OC(=O)CN1C(=O)C(=O)c2ccccc21`: 22400 (active); `Cc1ccc2[nH]c(=O)c(CN(CC3COCCO3)C(=O)Nc3ccccc3C)cc2c1` (stereo not drawn): 3250 (inactive).
The result for `CC(=O)Nc1cccc(-c2ccnc3c2CC(C)(C(=O)NCc2ccccc2)O3)c1` (stereo not drawn) reads 3920 (inactive).
As to `NC(=O)Cn1c(=O)oc2ccccc21`, the fluorescence intensity is 19700 (active).
For the compound `COc1ccc(OCC(=O)NCCc2ccc(S(N)(=O)=O)cc2)cc1`, the fluorescence intensity is 19600 (active).
`COc1ccc(NC(=O)C2(C)Cc3c(-c4ccc(C(N)=O)cc4)ccnc3O2)cc1` (stereo not drawn): the fluorescence intensity was 3540 (inactive).
Next, `CCOc1cnc(-c2c(-c3ccccc3Cl)noc2C)o1`: 2480 (inactive); `CC(=O)c1ccc(Nc2nc(C(N)c3ccccc3)cs2)cc1` (stereo not drawn): 3990 (inactive).
Next, `Cc1occc1C(=O)N/N=C/c1ccc(-c2cccc([N+](=O)[O-])c2)o1`: 6020 (inactive); `CCOC(=O)N1CCN(C(c2ccnc3ccccc23)c2nnnn2-c2c(C)cccc2C)CC1` (stereo not drawn): 5760 (inactive).
The result for `O=C(CSc1nc2ccccc2o1)N1CCN(c2ccccc2)CC1` reads 2560 (inactive); that for `CCCCCn1nnnc1C1c2ccccc2C(=O)N1Cc1ccco1` (stereo not drawn), 6010 (inactive).
